V-ATPase pH: alters yeast V-ATPase proton transport; AID 504577; S. cerevisiae, pHLuorin cytosolic pH fluorescence; 350,000 compounds, 0.37% hits; response, % at 10 µM; in the data active = response mostly above about 7.3%, no sharp cut-off; inactive = mostly below about 5.4%; note: actives read high
AI-2 QS modul: modulates the Vibrio harveyi AI-2 quorum sensing system | AID 2094 | 300,000 compounds, 0.4% hits | Vibrio harveyi JMH597 AI-2 luminescence/OD600 ratio, 9 h; hits give low values; strain lacks LuxN and CqsS sensors; 0 = neutral-control median | activity change, % at 7.5 µM; in the data active = activity change below about -75%, passing the limit was not always enough; inconclusive = no clear call, values can overlap the other calls;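 note: luminescence divided by OD600 gain over 9 h not by final OD600 alone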
Efflux pump inh: antifungal efflux pump inhibition, Nile Red retention; S. cerevisiae Candida pump triplex; inhibition, % at 10 µM; 330,000 compounds, 0.44% hits;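 active = plate passing quality check with inhibition over a set limit, or well fluorescence over plate mean plus 4 SD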;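 note: Nile Red retained in pooled yeast measured as flow cytometry median fluorescence; higher means more Nile Red kept so more efflux inhibition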
Mot1-301 SUMO: blocks SUMOylation pathway, rescuing yeast Mot1-301 growth. S. cerevisiae Mot1-301 growth rescue, ATP luminescence, 38.5C; percent above DMSO median, 100 means doubled. 320,000 compounds, 1% hits. growth rescue, % at 18.8 µM;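 active = every valid replicate shows activation above 250% relative to neutral control wells; inactive = the rest, any valid replicate at or below 250%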
ATG4B inh: ATG4B (human) cysteine protease inhibition; 340,000 compounds, 0.51% hits; AID 504462; ATG4B cleavage of LC3-PLA2, NBD-HPC fluorescence, 1 h; Q9Y4P1; inhibition, % at 8.33 µM; in the data active = inhibition above about 40%
Target sequence (Q9Y4P1 whole entry, looked up): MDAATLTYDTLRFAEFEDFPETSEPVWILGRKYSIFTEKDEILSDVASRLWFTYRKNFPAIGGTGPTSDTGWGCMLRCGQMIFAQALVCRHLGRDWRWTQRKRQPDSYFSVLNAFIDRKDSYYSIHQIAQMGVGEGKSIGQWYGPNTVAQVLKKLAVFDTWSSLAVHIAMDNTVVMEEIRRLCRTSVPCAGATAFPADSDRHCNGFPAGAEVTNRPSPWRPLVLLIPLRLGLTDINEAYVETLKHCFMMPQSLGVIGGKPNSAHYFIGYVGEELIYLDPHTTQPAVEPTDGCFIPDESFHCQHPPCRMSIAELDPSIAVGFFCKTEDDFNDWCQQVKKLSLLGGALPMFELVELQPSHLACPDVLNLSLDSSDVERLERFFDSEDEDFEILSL
ATG4B conf: confirmation of human ATG4B inhibitors | shares compounds with ATG4B inh | ATG4B protease fluorescent substrate cleavage assay | inhibition, % at 8.33 µM | 320 compounds, 92% hits; in the data active = inhibition above about 39%
PLA2 ctr: PLA2 (human) inhibition in ATG4B counter-screen. AID 588402. purified PLA2, NBD-C6-HPC fluorescence, 45 min. shares compounds with ATG4B inh. inhibition, % at 8.33 µM. 1,600 compounds, 66% hits; in the data active = inhibition above about 50%
Target sequence (P04054 whole entry, looked up): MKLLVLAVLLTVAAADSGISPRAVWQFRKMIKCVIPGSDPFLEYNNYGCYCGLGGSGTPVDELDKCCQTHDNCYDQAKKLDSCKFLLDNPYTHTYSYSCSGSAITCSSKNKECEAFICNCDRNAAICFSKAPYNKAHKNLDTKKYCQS
Each line names hits and unclear results; the compound was inactive in the other large screens (follow-up assays come after a bar, where shown). This is a sample that favours compounds with a hit; in the whole collection about 2.5% have one here.

N#Cc1cn(CCCOc2ccccc2)c2ccccc12	none
COc1ccc(CNC(=O)CN(C(=O)c2csnn2)c2ccc(F)cc2)cc1	none (no result: AI-2 QS modul)
CC1(OC(=O)c2cccs2)C(=O)C=C2C=C(c3ccsc3)OC=C2C1=O (configuration not stated)	none (no result: V-ATPase pH, ATG4B inh)
CCOC(=O)Oc1ccc2oc(=O)cc(C)c2c1	none
NC(=O)c1cc2c(s1)-c1cc(Cl)ccc1SC2	Mot1-301 SUMO 351, ATG4B inh 44 | PLA2 ctr inactive
O=C(Nc1ccccc1N1CCCC1)c1cccc(-c2cc3ccccc3oc2=O)c1	ATG4B inh 57 | PLA2 ctr 67
Cc1sc(NC(=O)C2C3CCC(O3)C2C(=O)O)nc1-c1ccc(CC(C)C)cc1 (configuration not stated)	ATG4B inh 55.5 | PLA2 ctr 69.1
Cc1nn(Cc2c(Cl)cccc2Cl)c(C)c1NC(=O)CCCn1nc([N+](=O)[O-])c(Cl)c1C	ATG4B inh 46 | ATG4B conf 70 | PLA2 ctr inactive
COc1cccc(CNc2cc(CSc3ccc(Cl)cc3)nc(C)n2)c1	ATG4B inh 54.5 | PLA2 ctr 63.4
COc1ccc(C=NNc2ccc(S(=O)(=O)Nc3ccccc3C(=O)O)cc2[N+](=O)[O-])c(OC)c1	ATG4B inh 48 (no result: AI-2 QS modul) | PLA2 ctr inactive
COc1ccccc1C(=O)COC(=O)CNC(=O)c1ccc(Br)o1	none
Cc1cc(=O)n(CC(=O)O)c2ccccc12	none
O=C1ON=C(c2ccccc2)/C1=C/c1ccc(-c2ccccc2[N+](=O)[O-])o1	ATG4B inh 69 (no result: AI-2 QS modul) | PLA2 ctr 51
CCN(CC)S(=O)(=O)c1cccc(C(=O)NCCCn2ccnc2)c1	none
CC(C#N)Sc1nc2ccccc2c(=O)n1-c1ccccc1 (configuration not stated)	ATG4B inh 47.4 | PLA2 ctr 56.3
Cc1ccc(NC2=C/C(=N\S(=O)(=O)c3cccs3)c3ccccc3C2=O)c(C)c1	ATG4B inh 56.3 | PLA2 ctr 60.5
Cc1ccc(OCc2cc(C(=O)N3CCc4sccc4C3)no2)cc1C	ATG4B inh 57 | PLA2 ctr 79
Cc1ccc(S(=O)(=O)Nc2nc3ccccc3nc2N2CCN(c3ccccc3F)CC2)cc1	ATG4B inh 61.2 | PLA2 ctr 69.2
Cc1ccc(NC(=O)CSc2ccccc2)cc1S(=O)(=O)N1CCCCC1	none (no result: AI-2 QS modul)
COc1ccc(S(=O)(=O)N2CCCCC2)cc1NC(=S)Nc1cccc(Cl)c1C	ATG4B inh 71.4 | PLA2 ctr 73.0
CCN(CC)S(=O)(=O)c1ccc(N2CCOCC2)c(NC(=O)COc2ccccc2C)c1	ATG4B inh 62.0 (no result: AI-2 QS modul) | PLA2 ctr 75.9
Cc1ccc(S(=O)(=O)NCC(=O)OCC(=O)NCc2cccs2)cc1	none
Fc1cccc(Cl)c1CSc1nnc(COc2cccc3cccnc23)o1	ATG4B inh 64.2 | PLA2 ctr 67.1
Cc1ccc(NC(=S)NCc2ccc(Cl)cc2)c(OC(F)F)c1	ATG4B inh 47 | PLA2 ctr 55
O=S(=O)(Nc1nc2ccccc2nc1N1CCc2ccccc2C1)c1ccc(Cl)cc1	ATG4B inh 40.1 | ATG4B conf 85.5 | PLA2 ctr inactive
C=CCNCC(O)COc1ccc(C(C)=O)cc1OC (configuration not stated)	none
Cc1cc(-n2c(SCCC#N)nnc2-c2cccnc2)ccc1Cl	none
CCCCn1c(N)c(N(CCOC)C(=O)COC(=O)COc2cc(C)c(Cl)cc2C(C)C)c(=O)[nH]c1=O	ATG4B inh 51.2 | PLA2 ctr 57.9
CCOc1ccccc1C(=O)N/N=C/c1coc2ccc(C)cc2c1=O	ATG4B inh 65 | PLA2 ctr 76
CC(C)(C)c1ccc(/C=N/OCC(=O)NCc2ccc(F)cc2)cc1	none
C/C(CC(=O)NCCN1CCOCC1)=N\NC(=O)c1ccncc1	none
COc1ccc(-c2noc(CN(C)C(=O)Nc3ccccc3)n2)cc1	none
COC1CCC2(C)C(=CCC3C4CC(O)CC4(C)CCC32)C1 (configuration not stated)	none (no result: AI-2 QS modul, Efflux pump inh, Mot1-301 SUMO)
O=C(CSc1nc2ccccc2c(=O)n1-c1ccc(F)cc1)Nc1ccc(C(=O)O)cc1	none
Cc1cccc(N2C(=O)CN(Cc3sccc3C)C2=S)c1	ATG4B inh 88 | PLA2 ctr 92
CC1(C)SC(=S)N(NC(=O)Nc2cccc3ccccc23)C1N(O)C(=O)Nc1ccccc1 (configuration not stated)	ATG4B inh 46 | PLA2 ctr 58
COc1ccc(NS(=O)(=O)c2cccc(NC(=O)NC3CCCCC3)c2)cc1	ATG4B inh 54 | PLA2 ctr 65
O=C(C[C@H]1C[C@H](C(=O)N2CCCCC2)[C@@]2(CCc3ccccc3)c3[nH]c4cc(-c5ccco5)ccc4c3CCN2C1=O)NCCC1=CCCCC1	none (no result: AI-2 QS modul, Mot1-301 SUMO)
S=C(NCc1cccs1)Nc1cccc(Cl)c1	none
O=C(c1cccs1)N(Cc1ccco1)c1nc(-c2ccc(F)cc2)cs1	ATG4B inh 42 | PLA2 ctr 56
COc1ccc(C(=O)Oc2ccc3ccc(=O)oc3c2)cc1OC	none
C#CCOCCOCCOCCNc1nc(N2CCN(C(=O)CCCCCCCCCCNC(=O)[C@H](CCCCN)n3cc(C[C@@H](C)CC)nn3)CC2)nc(N2CCN(C(=O)CCCCCCCCCCNC(=O)[C@H](CCCN=C(N)N)n3cc(C[C@@H](C)CC)nn3)CC2)n1	ATG4B inh 88.1 (no result: AI-2 QS modul) | PLA2 ctr 81.1
Cc1cc2nc3c(=O)n(CCc4ccccc4)c(=O)[nH]c3nc2cc1N	none
Cc1c(C)n2c(SCC(=O)Nc3cccc4ccccc34)nnc2[nH]c1=O	none
CCOC(=O)c1c(C)nc2sc(C(=O)Nc3ccccc3)c(N)c2c1-c1ccc(OC)cc1	none
Cc1ccc(S(=O)(=O)NN=C2CCCc3ccccc32)cc1	none (no result: AI-2 QS modul, Efflux pump inh, Mot1-301 SUMO, ATG4B inh)
CN(Cc1cccnc1)C(=O)c1ccc(Cl)c(NS(=O)(=O)c2ccc(F)cc2)c1	none (no result: AI-2 QS modul, Efflux pump inh, Mot1-301 SUMO)
CCCCCCCCCCCCN1[C@@H](CC(=O)O)c2cc(C(F)(F)F)ccc2S1(=O)=O	ATG4B inh 59 | PLA2 ctr 72
CCC(C)Oc1cccc(OCCCCN2C(=O)NC(C)(C)C2=O)c1 (configuration not stated)	none
S=C(NCc1ccccc1)Nc1ccc(Oc2ccccc2)cc1	ATG4B inh 57 | PLA2 ctr 67
CC(C)OCCCNc1nc(-c2ccccc2)nc2ccccc12	none
CCOc1ccc(Nc2nc(Cc3nnc(SCC(N)=O)o3)cs2)cc1	none
CCC1(CC)C(=O)C(C)(C)C(=O)OC1c1cccs1 (configuration not stated)	none
Cc1ccsc1C(=O)NCCC(c1ccccc1)c1ccccc1	ATG4B inh 41 | PLA2 ctr inactive

Compound activity from PubChem BioAssay.
